Compound activity: PubChem, several laboratories
LANA-H2A inh – blockers of LANA interaction with H2A/H2B – biochemical, FP readout, HTS, primary screen; AID 2629, 2010; cell-free LANA-H2A/H2B peptide, fluorescence polarization; inhibition, % (concentration not given with the values); 320,000 tested, 0.6% active; Protein LANA1 (Human herpesvirus 8 type P (isolate GK18)), Q9QR71; in the data active = inhibition mostly above about 10%, no sharp cut-off; inactive = mostly below about 6.7%
ABHD5 PLIN5 PPI – ABHD5-PLIN5 interaction inhibitors, primary screen, cell lysate, split luciferase complementation, luminescence. Split G. princeps luciferase complementation, 4 h. 360,000 tested, 0.78% active. inhibition, % at 4 µM. Perilipin-5 (Homo sapiens) + 1-acylglycerol-3-phosphate O-acyltransferase ABHD5 (Homo …;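 active = inhibition above the mean inhibition across every tested compound plus 3 SD, cut at about 22% in these data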
ALR H2O2 inh – inhibitors of human ALR sulfhydryl oxidase, primary screen, biochemical, H2O2 detection, HRP-luminol luminescence, single point | FAD-linked sulfhydryl oxidase ALR (Homo sapiens), P55789 | purified ALR, DTT oxidation | inhibition, % (no concentration beside the values) | 290,000 tested, 3.8% active | AID 485317, 2010;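 active = mean replicate inhibition above about 79%, with every replicate also reaching it, limit read from the data; inconclusive = only one of the two criteria met; inactive = mean below limit and not every replicate reaching it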
Target sequence (P55789 whole entry, looked up): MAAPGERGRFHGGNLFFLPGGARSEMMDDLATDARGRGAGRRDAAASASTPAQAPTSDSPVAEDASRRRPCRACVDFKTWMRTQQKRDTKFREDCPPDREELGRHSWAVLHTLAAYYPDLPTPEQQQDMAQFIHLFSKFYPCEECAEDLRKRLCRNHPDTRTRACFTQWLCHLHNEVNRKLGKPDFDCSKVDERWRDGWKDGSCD
PRMT1 inh – PRMT1 methyltransferase inhibitors, primary screen, biochemical, fluorescence polarization; Protein arginine N-methyltransferase 1 (Homo sapiens), Q99873; recombinant PRMT1, activity-based probe fluorescence polarization; inhibition, % at 2.79 µM; 370,000 tested, 1.3% active; AID 652257, 2013;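 active = inhibition above about 21% made by adding two undisclosed values, limit read from the data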
Target sequence (Q99873 whole entry, looked up): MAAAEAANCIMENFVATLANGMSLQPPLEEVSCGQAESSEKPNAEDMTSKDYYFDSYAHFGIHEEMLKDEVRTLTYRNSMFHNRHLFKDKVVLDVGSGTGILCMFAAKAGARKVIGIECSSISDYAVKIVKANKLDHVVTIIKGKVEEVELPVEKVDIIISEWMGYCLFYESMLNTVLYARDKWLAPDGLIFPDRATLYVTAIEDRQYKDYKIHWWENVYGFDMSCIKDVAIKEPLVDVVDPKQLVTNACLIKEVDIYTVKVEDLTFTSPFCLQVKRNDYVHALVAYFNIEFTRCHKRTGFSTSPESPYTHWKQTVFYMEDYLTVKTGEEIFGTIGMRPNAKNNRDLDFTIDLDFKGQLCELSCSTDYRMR
Rtt109 HAT inh – inhibitors of C. albicans Rtt109/Vps75 HAT, primary screen, biochemical, ThioGlo CoA-SH fluorescence, plate reader. purified Rtt109/Vps75, 4 h. 330,000 tested, 0.16% active. inhibition, % at 34.9 µM. Histone acetyltransferase RTT109 (Candida albicans (strain SC5314 / ATCC MYA-2876)), …;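 active = inhibition of at least 50% in every replicate; inconclusive = best replicate reaches 50% inhibition but some replicates fall short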
rCAG binder – binders of r(CAG) RNA repeats, primary screen, biochemical, fluorescence. r(CAG) RNA repeat, TO-PRO-1 dye displacement fluorescence. inhibition, % at 3 µM. 370,000 tested, 1.3% active. AID 651821, 2012;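 active = inhibition above the plate cutoff, the mean of all test compounds on that plate plus 3 SD, cut at about 35% in these data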;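 note: higher means more dye released from RNA so lower well fluorescence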
rCAG binder conf – small molecules binding CAG repeat RNA – biochemical, fluorescence, confirmation. shares compounds with rCAG binder. r(CAG) RNA repeat, TO-PRO-1 dye displacement fluorescence. inhibition, % at 3 µM. 4,300 tested, 70% active. AID 652065, 2013;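 active = inhibition above a per-plate cutoff, the mean inhibition of sample wells plus 3 SD, cut at about 35% in these data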;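 note: loss of TO-PRO-1 fluorescence as compound displaces dye from 1x1 AA loop RNA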
DNA CAG counter – displacement of TO-PRO-1 from CAG DNA duplex, counter-screen for rCAG RNA repeat binder project, biochemical, fluorescence, TO-PRO-1 dye, d(CAG) DNA oligo | shares compounds with rCAG binder | d(CAG) DNA oligo TO-PRO-1 dye displacement | inhibition, % at 3 µM | 4,300 tested, 94% active;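 active = inhibition above its plate's cutoff, the mean test-well inhibition plus 3 SD, cut at about 4.8% in these data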;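 note: hits displace the dye from DNA and so lower well fluorescence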
dCAG dye DR – inhibitors of DNA CAG/GTC TO-PRO-1 complex, dose response, counter-screen for rCAG RNA repeat binder project, biochemical, fluorescence, TO-PRO-1 dye; shares compounds with rCAG binder; DNA CAG/GTC duplex TO-PRO-1 dye displacement fluorescence; IC50, µM; 250 tested, 20% active; AID 686960, 2013; in the data active = IC50 below about 10 µM
Hits are given with their value; . = inactive; ? = inconclusive; / = not tested or not shown. An excerpt weighted towards active compounds, which were near 5.9% of everything screened.

SMILES	LANA-H2A inh	ABHD5 PLIN5 PPI	ALR H2O2 inh	PRMT1 inh	Rtt109 HAT inh	rCAG binder	rCAG binder conf	DNA CAG counter	others
S=C(Nc1ccccc1)N1CCCCC1	.	.	.	.	.	.	/	/
Cc1ccc2[nH]c(C(=O)N/N=C/c3ccccc3C(=O)O)c(-c3ccccc3)c2c1	.	.	/	.	.	55	36	9.0
COc1cc(/C=C2/CCC/C(=C\c3cc(O)c(OC)c(Cl)c3)C2=O)cc(Cl)c1O	.	.	.	.	.	38	.	10
CCN(c1cccc(C)c1)S(=O)(=O)c1nnc(NC(=O)c2ccco2)s1	.	.	.	.	.	39	.	6.5
O=S(=O)(c1ccc(-c2csc(Nc3ccc(F)cc3)n2)cc1)N1CCCC1	.	.	/	.	.	.	/	/
O=C(COC(=O)c1cccc(NS(=O)(=O)c2ccc(F)c(F)c2)c1)NC(=O)NC1CCCC1	.	.	.	.	.	36	.	5.0
COc1ccc(-c2c(C)oc3c(CN4CCCCC4C)c(O)ccc3c2=O)cc1 (stereo not drawn)	.	.	.	.	.	.	/	/
Cc1ccc(S(=O)(=O)N2C[C@H]3C(=O)C[C@@H](c4ccccc4)N(S(=O)(=O)c4ccc(C)cc4)[C@H]3C[C@H]2c2ccccc2F)cc1	/	.	/	.	/	.	/	/
CC(Oc1ccc(Cl)cc1)C(=O)Nc1ccc(S(=O)(=O)Nc2nccs2)cc1 (stereo not drawn)	.	.	.	.	.	43.9	36.0	10.8
CC(=O)c1cccc(Nc2c3c(nc4ccccc24)CCC3)c1	.	.	.	.	.	.	/	/
COc1ccc(/C=C2/SC(=S)N(NS(=O)(=O)c3ccc(C)cc3)C2=O)cc1	.	.	/	.	.	84	84	47
COc1ccccc1NC(=O)c1ccc(NS(=O)(=O)c2ccc(F)c(F)c2F)cc1	.	.	?	.	.	44	.	6.1
CCCc1nn2c(=O)c(C(c3cccc(Cl)c3)c3c(O)nc4sc(CCC)nn4c3=O)c(O)nc2s1	.	.	.	.	.	39	51	16
COC(=O)[C@]12C[C@H](CC(=O)NCc3cccc4ccccc34)C(=O)N(CCC3=CCCCC3)C1=C[C@H](COCc1ccccc1)O[C@@H]2C	/	/	/	.	/	.	/	/
O=S1(=O)c2c(cccc2N2CCSCC2)Oc2ccccc2CN1Cc1cn(Cc2cccc(F)c2)nn1	/	/	/	.	/	.	/	/
O=C(CSc1nnc(CCCOc2ccc(Cl)cc2Cl)o1)Nc1ccc(C(=O)O)cc1	.	.	.	.	.	42	.	5.0
Cc1cc(C)cc(NC(=S)N(Cc2cccc(Br)c2)CC2CCC(C(=O)O)CC2)c1 (stereo not drawn)	.	.	.	.	/	.	/	/
O=C(Nc1cccc(Cl)c1)Nc1nnc(-c2ccncc2)s1	.	.	/	.	.	66	45	22
NS(=O)(=O)c1ccc(NC(=S)NC(=O)C2CCCCC2)cc1	.	.	.	.	.	.	/	/
O=c1oc(-c2ccccc2NS(=O)(=O)c2ccc3ccccc3c2)nc2ccccc12	.	.	.	.	.	66.4	37.1	11.6
Clc1ccc(CSc2nnc(-c3cccs3)o2)cc1Cl	/	/	/	.	/	.	/	/
Cc1c(C(=O)O)cccc1-c1ccc(/C=C2/NC(=O)N(c3ccccc3)C2=O)o1	.	.	.	.	.	.	/	/
COc1ccc(NC(C)=O)cc1NC(=O)c1cccc(S(=O)(=O)N2CCc3ccccc32)c1	.	.	.	.	.	.	/	/
O=C(O)c1ccc(NC(=O)c2cn(-c3ccccc3)nc2-c2ccc(Br)cc2)cc1	.	.	.	.	.	82	68	28
O=C(CNS(=O)(=O)c1cccc2ccccc12)N1CCN(c2ncccn2)CC1	/	/	/	.	/	.	/	/
SMILES	LANA-H2A inh	ABHD5 PLIN5 PPI	ALR H2O2 inh	PRMT1 inh	Rtt109 HAT inh	rCAG binder	rCAG binder conf	DNA CAG counter	others
Nc1nc(SCc2nnc(SCC(=O)O)n2-c2ccccc2)nc2sc3c(c12)CCCC3	.	.	.	.	.	61	69	23	dCAG dye DR=.
O=c1[nH]c2ccc(S(=O)(=O)N3CCCC3)cc2o1	/	/	/	.	/	.	/	/
COc1cc([N+](=O)[O-])ccc1NC(=S)NNC(=O)c1ccc2c(c1)OCO2	.	.	98	.	.	64	57	16
O=C(O)c1cc(-c2ccc(Cl)c(Cl)c2)n(-c2ccccc2)n1	.	.	/	.	.	41.1	.	.
Cc1occc1-c1nnc(SCC(=O)N2CCN(c3ncccn3)CC2)n1-c1ccccc1	/	/	/	.	/	.	/	/
CCC[C@H]1[C@@H](NC(=O)c2ccc(C)cc2)CC[C@@]23CCCN2C(=O)CCC[C@@H]13	/	/	/	.	/	/	/	/
Cc1cccc(C)c1-n1nnnc1C1(C)CCC(=O)N1Cc1ccco1 (stereo not drawn)	/	.	/	.	/	.	/	/
COc1ccc2c(Cl)c(C(=O)NN)sc2c1	.	.	.	.	.	.	/	/
COc1ccccc1Cc1c(-c2ccc(C)cc2)nc2ccc(C)cn12	/	/	/	.	/	.	/	/
O=C(Nc1ccccc1)OC[C@@H]1CSCCS(=O)(=O)N1	/	/	/	.	/	.	/	/
Cc1ccc([C@H]2C(C(=O)O)=C[C@@H](CC3CCCC3)N2S(=O)(=O)c2ccc(C)cc2)cc1	/	.	/	.	.	68	73	27	dCAG dye DR=.
CCC1CCCCN1C(=O)c1cccc(S(=O)(=O)Nc2cc(C(F)(F)F)ccc2Cl)c1 (stereo not drawn)	.	.	.	.	.	36.5	56.0	16.2
Cc1ccc(S(=O)(=O)N2[C@@H](c3cccc(C)c3)C(C(=O)O)=C[C@H]2CC2CCCC2)cc1	.	.	/	.	.	49	52	18
